Bioassay records deposited in PubChem by The Scripps Research Institute Molecular Screening Center.
A selection: hits, their analogues and other compounds. The true share with any hit is near 4.1%.
ssDAF-12 act – activates DAF-12 receptor from parasite S. stercoralis. activation, % at 6.8 µM. HEK293 ssDAF-12/GRIP1 lit1-tk-luc reporter, luminescence; % of 3 µM dafachronic acid response. hit rate 1% among 370,000;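 active = activation above the mean over all tested compounds plus 3 SD, cut at about 0.9% in these data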;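 note: 0% = DMSO-only wells and 100% = 3 µM delta7-dafachronic acid wells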
DAX1 inh-1 – inhibitors of human orphan nuclear receptor DAX1 (NR0B1); P51843; HEK293 Gal4-DAX1 luciferase reporter, luminescence; inhibition, % at 6.75 µM; hit rate 0.99% among 340,000;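 active = inhibition above the mean over all tested compounds plus 3 SD, cut at about 4.2% in these data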;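 note: 0% = DAX1-transfected cells with DMSO and 100% = empty-vector control cells with DMSO; inhibition shows as a rise in luminescence from relieved DAX1 repression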
Target sequence (P51843 207-470 limits assumed): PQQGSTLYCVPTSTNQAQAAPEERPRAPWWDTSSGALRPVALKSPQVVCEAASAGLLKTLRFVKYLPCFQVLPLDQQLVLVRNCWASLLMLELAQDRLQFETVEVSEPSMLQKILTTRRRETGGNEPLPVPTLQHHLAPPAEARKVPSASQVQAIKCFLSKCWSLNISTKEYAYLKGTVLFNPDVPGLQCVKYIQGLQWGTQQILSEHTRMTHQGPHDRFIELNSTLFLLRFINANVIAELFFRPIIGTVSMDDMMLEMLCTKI
hgDAF-12 ag – hgDAF-12 agonism, primary luciferase screen; activation, % at 6.8 µM; HEK293 GAL4-hgDAF12 UAS-luciferase reporter, agonist luminescence; normalized to butyrate control; hit rate 1.8% among 370,000;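 active = activation above a cutoff set at the mean of all screened compounds plus 3 SD, cut at about 10% in these data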;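 note: 0% = DMSO wells and 100% = sodium butyrate wells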
hcDAF-12 act – activators of H. contortus DAF-12 nuclear receptor; activation, % at 6.8 µM; hit rate 1.4% among 370,000; AID 652067; HEK293 hcDAF-12 lit1-tk-luc reporter, luminescence; 0% DMSO, 100% Δ7-dafachronic acid;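 active = activation above the mean of all tested compounds plus 3 SD, cut at about 5.5% in these data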;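 note: 100% = response to 3 µM Δ7-dafachronic acid high control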
DAX1 inh-2 – blocks DAX1 repression of SF-1 activated StAR promoter; hit rate 1.1% among 370,000; HEK293T StAR-luciferase reporter, SF-1/DAX-1 repression relief; inhibition, % at 6.8 µM;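 active = inhibition above the mean over all tested compounds plus 3 SD, cut at about 3.6% in these data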;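 note: 0% = DAX-1 cells with DMSO and 100% = cells lacking DAX-1 with DMSO; higher inhibition means more luminescence from relief of DAX-1 repression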
Active calls of the source: *; / = no result shown.

SMILES	ssDAF-12 act	DAX1 inh-1	hgDAF-12 ag	hcDAF-12 act	DAX1 inh-2
CC(=O)Cn1nnc2sc(-c3ccccc3)cc2c1=O	0	4	13*	5	3
CC(=O)CC[C@@H]1CC[C@]2(CCCN(S(=O)(=O)c3ccccc3)C2)O1	-1	/	-3	5	1
Cn1c(SC/C=C/c2ccccc2)nnc1-c1cccnc1	-2	/	2	-1	0
CC(=O)Nc1nc2ncccn2c1-c1ccc(C)cc1	-1	/	-1	-1	0
O=C(Cc1ccc(Br)cc1)N1CCOCC1	0.9*	2	-1	1	1
CCCn1nnc(NC(=O)c2ccc3ccccc3c2)n1	-1	3	11*	2	1
CCOC(=O)c1cc(C(C)=O)c(=O)[nH]c1C	-1	-1	-2	-1	-1
COC(=O)c1cc(C(C)=O)c(C)[nH]c1=O	-1	5.9*	-1	-2	0
Cc1ccc(S(=O)(=O)N(C)Cc2ccc(C(=O)N/N=C/c3ccc(OC(F)F)cc3)cc2)cc1	-1	6.2*	-1	-1	0
O=C(OC12CCCN(C1)/C(=C/c1ccncc1)C2)c1ccc(Cl)cc1 (centres undefined)	-2	/	0	-2	-2
CN(CCO)c1ccc2c(c1)Oc1ccccc1CN(Cc1cn(Cc3cccc(C(F)(F)F)c3)nn1)S2(=O)=O	-1	/	-3	-3	-1
CCCNc1ncccc1C(N)=O	-1	0	-1	-1	0
CC(=O)c1sc(-c2ccccc2)cc1N	-2	/	0	-1	0
C[C@H]1O[C@@H](n2c3ccc(Cl)cc3c3ccc4c5cc(Cl)ccc5[nH]c4c32)[C@H](O)[C@H](O)[C@H]1O	-2	/	1	-1	1
Cc1cccc(Cn2cc(CN3CC(N(C)CCCOC(=O)c4cc5ccccc5o4)CS3(=O)=O)nn2)c1 (centres undefined)	0	/	2	1	1
CCN1CCN(c2ccc(NC(=O)c3cccc(F)c3)cc2Cl)CC1	-1	0	13*	1	4
Cc1cc(C)cc(Cn2c3ccc(NC(=O)NCc4ccccc4)cc3c(=O)n2C)c1	-1	/	-1	-2	-1
Cc1ccsc1C(=O)Nc1nccs1	0	1	5	0	0
COc1ccc(C(=O)Cc2nnc(C)s2)cc1	-1	4.8*	5	4	1
CC(C)NC(=O)N[C@H]1C[C@@H]2O[C@@H](CO)CC[C@@H]2O[C@@H]1CCc1ccc(-c2ccc(F)cc2)cc1	-1	/	-1	-2	1
Cc1ccccc1C(=O)NC1CCCCN(Cc2cccc(Cl)c2)C1=O (centres undefined)	1.0*	/	2	-3	-1
OCCNc1nc(Nc2ccc(O)cc2)nc2ccccc12	-1	5.8*	1	0	1
Cc1cccc(C2CC(c3ccccc3)Nc3ncnn32)c1 (centres undefined)	-2	5.6*	-1	-1	0
CC(C)(C)c1ccc(C(=O)NCC(=O)O)cc1	-1	4.8*	0	-1	1
C=CCN1[C@H](C)[C@H](c2ccccc2)Oc2cc(Br)ccc2S1(=O)=O	-1	/	-3	-1	0
SMILES	ssDAF-12 act	DAX1 inh-1	hgDAF-12 ag	hcDAF-12 act	DAX1 inh-2
Cc1ccc(C23CC4CC(CC(CN)(C4)C2)C3)cc1	0	4.9*	0	2	0
CCOC(=O)/C=C(\C)Sc1cc(O)c2ccccc2c1O	1	-3	-4	5.8*	-1
Clc1ccccc1Cn1nnc(-c2ccccc2)n1	4.3*	0	2	0	0
C/C(=N/NC(=O)c1ccc2c(c1)OCO2)c1ccc(Br)s1	0.9*	1	3	0	0
O=C(Nc1ccc([N+](=O)[O-])cc1)c1ccccc1F	-1	2	12*	2	2
Cc1c(N=C2C=C(Br)C(=O)C(Br)=C2)c(=O)n(-c2ccccc2)n1C	-2	3	-4	-1	0
O=C(CSc1nccc(=O)[nH]1)c1cc2ccccc2o1	1.3*	2	11*	3	1
Cc1ccc(-n2c(C)cc(C(=O)CSc3nnnn3C)c2C)cc1	0	0	12*	5	1
C=C(C)C1CC=C(C)/C(=N/NC(=O)c2cccc([N+](=O)[O-])c2)C1 (centres undefined)	-1	1	4	1	0
COC(=O)c1c(C)oc(C)c1S(=O)(=O)N1CCCC1	-1	4.4*	-1	-1	0
O=c1[nH][nH]c2c1[C@H](CCc1cccc(Cl)c1)O[C@H](C1CC1)C2	-1	/	-2	0	1
CCOc1ccc(C=Nn2c(-c3cccc(OC(C)C)c3)n[nH]c2=S)cc1	-2	/	0	0	1
COC(=O)c1cc2c(c3c4cc(OC)ccc4n(S(=O)(=O)c4ccc(OC)cc4)c13)C(=O)N(Cc1ccc(N(C)C)cc1)C2	-1	/	2	0	0
O=C1N/C(=N/N=C/c2ccco2)SC1Cc1ccccc1 (centres undefined)	-1	5.9*	-3	-1	0
O=C(/C=C/c1ccc(O)cc1)c1ccccc1	-1	3	9	1	1
CC(C)Cn1cc(C(=O)NCCCN2CCC(C)CC2)c2c3ccccc3n(C)c2c1=O	-1	5.3*	-2	3	2
CCN1CCN(Cc2ccc(NC(=O)Nc3ccccc3)cc2)CC1	/	3	/	/	/
O=C1NC(=Nc2ccccc2)c2c1cccc2[N+](=O)[O-]	1.3*	-2	2	0	0
CC(=O)N1CCc2[nH]c3ccccc3c2C1	-1	1	-2	0	0
COc1ccc(-c2nc3c4ccccc4ccn3c2C=O)cc1	0	0	4	3	0
C#CCN1CC(N(C)CCOC(=O)c2cc3ccccc3[nH]2)CS1(=O)=O (centres undefined)	-1	/	0	-1	-1
COc1ccc2nc(SCC(=O)C(C)(C)C)[nH]c2c1	-1	4.5*	8	1	0
O=C(NC1CCC1)c1ccc(C#CC2CC2)c[n+]1[O-]	0	/	11*	-1	2
Cn1ncc(N=Cc2ccccc2)c1C(N)=O	-1	0	-1	-1	0
CCOC(=O)C1CCN(C(=O)C(Cc2ccc3c(c2)OCO3)NC(C)=O)CC1 (centres undefined)	-1	/	2	-2	-1
O=C(CSc1nnc(Cc2cccs2)n1-c1ccccc1)Nc1ccccc1-c1ccccc1	-1	/	3	-1	-1
O=C(Nc1c(-c2ccccc2)nc2ccccn12)c1ccco1	-2	1	-2	-1	0
